What all share (assay): DAPPL (digital affinity profiling via proximity ligation, sequencing); 10 mM Tris-HCl pH 7.5, 50 mM NaCl, 1 mM DTT, 4% glycerol, room temperature, 30 min; GST-TFs on glutathione beads, 16-mer random dsDNA library, 0.1% formaldehyde crosslink after washing; high values mean tight binding
In one assay the target is T1, FEV (Homo sapiens, UniProt Q99581 1-238).
T1 sequence: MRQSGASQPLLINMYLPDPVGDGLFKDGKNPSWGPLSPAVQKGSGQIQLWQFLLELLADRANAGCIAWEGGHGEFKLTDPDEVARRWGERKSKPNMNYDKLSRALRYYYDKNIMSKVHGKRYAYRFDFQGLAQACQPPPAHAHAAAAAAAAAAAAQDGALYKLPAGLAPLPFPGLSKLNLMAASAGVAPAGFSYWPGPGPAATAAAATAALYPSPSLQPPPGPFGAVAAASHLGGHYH
The conditions noted are these: protein: recombinant; tags: N-terminal GST; dsDNA, one strand shown. An outline of the steps:
(§1)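 Yeast served to express human transcription factors as GST fusions, which were then captured on glutathione beads and labelled with DNA barcodes. Pooled with a tag-only sample, they were incubated with 200 nmole of a 16-mer random double-stranded DNA library for 30 min at room temperature in Tris/NaCl/DTT/glycerol buffer, washed, crosslinked with 0.1% formaldehyde, ligated by proximity, amplified by PCR and sequenced. Dividing each hexamer's read frequency for a factor by its frequency for the tag-only sample gives the binding signal.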

In another assay the target is ETV5 (Homo sapiens, UniProt P41161 1-510). As to conditions: protein: recombinant; tags: N-terminal GST; dsDNA, one strand shown. An outline of the steps:
as §1

The target of a further assay is HSF1 (Homo sapiens, UniProt Q00613 1-529). As to conditions: protein: recombinant; tags: N-terminal GST; chain copies: 3; dsDNA, one strand shown. Summed up: as §1
The next assay deals with T2, SPIC (Homo sapiens, UniProt Q8N5J4 1-248).
T2 sequence: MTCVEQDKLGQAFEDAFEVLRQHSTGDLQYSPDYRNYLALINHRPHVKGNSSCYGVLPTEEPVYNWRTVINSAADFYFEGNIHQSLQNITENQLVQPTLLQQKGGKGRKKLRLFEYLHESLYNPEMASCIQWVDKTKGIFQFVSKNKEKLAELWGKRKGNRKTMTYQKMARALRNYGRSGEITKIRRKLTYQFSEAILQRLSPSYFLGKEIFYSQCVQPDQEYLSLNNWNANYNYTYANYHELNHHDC
The conditions noted are these: protein: recombinant; tags: N-terminal GST; dsDNA, one strand shown. An outline of the steps: as §1

Another assay addresses ELF4 (Homo sapiens, UniProt Q99607 1-663). The conditions noted are these: protein: recombinant; tags: N-terminal GST; dsDNA, one strand shown. Summed up: as §1
Another assay has as its target T3, ELK4 (Homo sapiens, UniProt P28324-2 1-405).
T3 sequence: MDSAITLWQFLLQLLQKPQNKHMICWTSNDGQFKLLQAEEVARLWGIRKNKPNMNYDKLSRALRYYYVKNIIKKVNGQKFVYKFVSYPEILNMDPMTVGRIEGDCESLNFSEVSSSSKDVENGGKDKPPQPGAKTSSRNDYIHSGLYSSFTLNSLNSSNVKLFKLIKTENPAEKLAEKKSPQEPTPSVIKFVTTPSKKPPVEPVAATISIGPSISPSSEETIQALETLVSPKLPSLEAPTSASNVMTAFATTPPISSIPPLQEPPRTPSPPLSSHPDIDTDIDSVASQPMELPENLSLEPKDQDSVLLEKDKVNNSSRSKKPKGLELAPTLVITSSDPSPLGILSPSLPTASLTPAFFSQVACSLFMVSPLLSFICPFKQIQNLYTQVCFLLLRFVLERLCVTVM
The conditions noted are these: protein: recombinant; tags: N-terminal GST; dsDNA, one strand shown. Summed up: as §1

The target of another assay is T4, ETV2 (Homo sapiens, UniProt O00321 1-342).
T4 sequence: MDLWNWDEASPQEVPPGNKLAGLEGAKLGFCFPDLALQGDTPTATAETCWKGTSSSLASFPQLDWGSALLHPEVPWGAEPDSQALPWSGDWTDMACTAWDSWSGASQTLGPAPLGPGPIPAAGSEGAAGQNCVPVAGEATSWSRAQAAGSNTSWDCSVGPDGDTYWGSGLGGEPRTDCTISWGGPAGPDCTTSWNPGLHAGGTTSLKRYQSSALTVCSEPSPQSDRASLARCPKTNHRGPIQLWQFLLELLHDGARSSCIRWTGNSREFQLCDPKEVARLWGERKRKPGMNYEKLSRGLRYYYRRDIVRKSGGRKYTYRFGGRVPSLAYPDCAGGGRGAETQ
The conditions noted are these: protein: recombinant; tags: N-terminal GST; dsDNA, one strand shown. An outline of the steps: as §1

The target of a further assay is T5, ELF3 (Homo sapiens, UniProt P78545 1-371).
T5 sequence: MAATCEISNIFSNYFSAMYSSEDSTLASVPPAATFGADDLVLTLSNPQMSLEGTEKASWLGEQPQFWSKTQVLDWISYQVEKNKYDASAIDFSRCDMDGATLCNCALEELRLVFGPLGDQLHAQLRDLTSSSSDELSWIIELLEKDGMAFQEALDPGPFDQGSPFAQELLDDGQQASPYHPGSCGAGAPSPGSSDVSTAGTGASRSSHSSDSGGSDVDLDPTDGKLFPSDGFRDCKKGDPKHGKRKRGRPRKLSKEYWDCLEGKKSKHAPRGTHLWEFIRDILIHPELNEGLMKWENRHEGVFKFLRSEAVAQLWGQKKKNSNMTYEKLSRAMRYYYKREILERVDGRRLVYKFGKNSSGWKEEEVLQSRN
The conditions noted are these: protein: recombinant; tags: N-terminal GST; dsDNA, one strand shown. An outline of the steps:
as §1

The target in the next assay is CRX (Homo sapiens, UniProt O43186 1-299). As to conditions: protein: recombinant; tags: N-terminal GST; dsDNA, one strand shown. An outline of the steps: as §1
A further assay addresses ETV1 (Homo sapiens, UniProt P50549 1-477). As to conditions: protein: recombinant; tags: N-terminal GST; dsDNA, one strand shown. An outline of the steps:
as §1

The next assay deals with T6, ERF (Homo sapiens, UniProt P50548 1-548).
T6 sequence: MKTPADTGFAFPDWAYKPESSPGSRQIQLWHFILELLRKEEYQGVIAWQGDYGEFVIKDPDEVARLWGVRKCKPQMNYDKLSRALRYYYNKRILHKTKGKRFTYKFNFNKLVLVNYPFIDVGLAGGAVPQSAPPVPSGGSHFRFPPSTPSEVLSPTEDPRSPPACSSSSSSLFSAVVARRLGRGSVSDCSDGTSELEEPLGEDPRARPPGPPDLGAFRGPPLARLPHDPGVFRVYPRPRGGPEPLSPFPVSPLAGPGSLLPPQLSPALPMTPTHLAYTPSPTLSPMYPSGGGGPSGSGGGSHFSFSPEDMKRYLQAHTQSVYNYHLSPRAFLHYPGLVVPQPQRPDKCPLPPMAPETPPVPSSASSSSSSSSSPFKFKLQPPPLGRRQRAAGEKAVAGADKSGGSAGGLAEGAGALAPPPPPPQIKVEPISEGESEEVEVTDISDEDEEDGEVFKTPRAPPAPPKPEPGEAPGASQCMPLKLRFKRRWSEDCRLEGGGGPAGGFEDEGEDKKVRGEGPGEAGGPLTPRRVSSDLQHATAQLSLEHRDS
As to conditions: protein: recombinant; tags: N-terminal GST; dsDNA, one strand shown. Summed up:
as §1

Another assay concerns the target T7, ETV3L (Homo sapiens, UniProt Q6ZN32 1-361).
T7 sequence: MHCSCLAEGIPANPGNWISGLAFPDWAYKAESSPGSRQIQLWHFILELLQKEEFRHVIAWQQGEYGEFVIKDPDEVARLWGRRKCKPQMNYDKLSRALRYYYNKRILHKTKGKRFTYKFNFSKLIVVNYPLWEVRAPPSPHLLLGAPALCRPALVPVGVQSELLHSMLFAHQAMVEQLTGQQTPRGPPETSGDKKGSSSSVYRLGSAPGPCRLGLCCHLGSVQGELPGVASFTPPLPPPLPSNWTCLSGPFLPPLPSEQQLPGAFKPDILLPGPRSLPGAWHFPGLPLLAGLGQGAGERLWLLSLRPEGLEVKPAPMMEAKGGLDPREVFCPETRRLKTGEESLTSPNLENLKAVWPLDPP
The conditions noted are these: protein: recombinant; tags: N-terminal GST; dsDNA, one strand shown. An outline of the steps:
as §1

A further assay addresses T8, ETS2 (Homo sapiens, UniProt P15036 1-469).
T8 sequence: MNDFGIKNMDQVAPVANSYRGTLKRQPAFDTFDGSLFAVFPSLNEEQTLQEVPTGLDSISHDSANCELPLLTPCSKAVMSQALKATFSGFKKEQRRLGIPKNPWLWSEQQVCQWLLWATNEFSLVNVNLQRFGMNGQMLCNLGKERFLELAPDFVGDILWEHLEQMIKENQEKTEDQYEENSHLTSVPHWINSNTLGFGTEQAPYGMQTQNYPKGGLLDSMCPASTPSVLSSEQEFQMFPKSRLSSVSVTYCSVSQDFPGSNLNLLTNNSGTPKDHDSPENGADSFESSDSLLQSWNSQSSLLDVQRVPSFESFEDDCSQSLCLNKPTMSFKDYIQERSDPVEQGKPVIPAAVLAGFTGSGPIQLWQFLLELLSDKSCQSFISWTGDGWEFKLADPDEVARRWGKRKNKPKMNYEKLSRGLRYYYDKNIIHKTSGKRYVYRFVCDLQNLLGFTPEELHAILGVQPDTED
The conditions noted are these: protein: recombinant; tags: N-terminal GST; dsDNA, one strand shown. An outline of the steps: as §1

The next assay concerns the target T9, SPDEF (Homo sapiens, UniProt O95238 1-335).
T9 sequence: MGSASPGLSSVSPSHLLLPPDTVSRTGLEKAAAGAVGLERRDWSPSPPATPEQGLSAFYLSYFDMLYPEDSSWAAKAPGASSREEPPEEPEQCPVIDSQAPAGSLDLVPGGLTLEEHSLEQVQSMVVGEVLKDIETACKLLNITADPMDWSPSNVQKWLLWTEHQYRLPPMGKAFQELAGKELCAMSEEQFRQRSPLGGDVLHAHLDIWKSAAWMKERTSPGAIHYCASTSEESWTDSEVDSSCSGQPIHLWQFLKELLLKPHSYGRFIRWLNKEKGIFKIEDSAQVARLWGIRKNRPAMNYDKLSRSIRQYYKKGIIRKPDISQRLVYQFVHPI
The conditions noted are these: protein: recombinant; tags: N-terminal GST; dsDNA, one strand shown. An outline of the steps: as §1

The next assay addresses T10, ETV7 (Homo sapiens, UniProt Q9Y603 1-341).
T10 sequence: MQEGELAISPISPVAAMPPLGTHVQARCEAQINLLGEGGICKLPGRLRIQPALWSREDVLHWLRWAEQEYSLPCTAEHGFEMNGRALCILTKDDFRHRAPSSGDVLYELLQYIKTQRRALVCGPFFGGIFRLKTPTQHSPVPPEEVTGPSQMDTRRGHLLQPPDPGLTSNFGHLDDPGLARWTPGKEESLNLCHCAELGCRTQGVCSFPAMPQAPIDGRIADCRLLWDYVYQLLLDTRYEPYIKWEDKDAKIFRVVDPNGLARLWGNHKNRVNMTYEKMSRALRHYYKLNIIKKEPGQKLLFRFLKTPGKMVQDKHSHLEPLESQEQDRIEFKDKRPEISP
As to conditions: protein: recombinant; tags: N-terminal GST; dsDNA, one strand shown. An outline of the steps: as §1

The target of another assay is T11, ELF5 (Homo sapiens, UniProt Q9UKW6-2 1-255).
T11 sequence: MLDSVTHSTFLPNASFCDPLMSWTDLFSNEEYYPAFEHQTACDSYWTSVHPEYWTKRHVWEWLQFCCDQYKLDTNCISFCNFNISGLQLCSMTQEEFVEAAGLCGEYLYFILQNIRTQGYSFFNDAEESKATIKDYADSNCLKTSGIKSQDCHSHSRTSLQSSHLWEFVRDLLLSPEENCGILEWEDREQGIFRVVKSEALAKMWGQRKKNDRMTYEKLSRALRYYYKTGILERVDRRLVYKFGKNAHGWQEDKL
The conditions noted are these: protein: recombinant; tags: N-terminal GST; dsDNA, one strand shown. Summed up:
as §1

The target of a further assay is T12, ETV3 (Homo sapiens, UniProt P41162-2 1-143).
T12 sequence: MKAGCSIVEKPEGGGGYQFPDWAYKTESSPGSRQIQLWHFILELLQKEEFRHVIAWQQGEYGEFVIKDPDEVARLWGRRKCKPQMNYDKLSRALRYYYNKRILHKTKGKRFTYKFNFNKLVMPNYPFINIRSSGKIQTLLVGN
As to conditions: protein: recombinant; tags: N-terminal GST; dsDNA, one strand shown. Summed up:
as §1

A further assay deals with ETV6 (Homo sapiens, UniProt P41212 1-452). The conditions noted are these: protein: recombinant; tags: N-terminal GST; dsDNA, one strand shown. An outline of the steps:
as §1

HSF1, sequence (Q00613 whole entry): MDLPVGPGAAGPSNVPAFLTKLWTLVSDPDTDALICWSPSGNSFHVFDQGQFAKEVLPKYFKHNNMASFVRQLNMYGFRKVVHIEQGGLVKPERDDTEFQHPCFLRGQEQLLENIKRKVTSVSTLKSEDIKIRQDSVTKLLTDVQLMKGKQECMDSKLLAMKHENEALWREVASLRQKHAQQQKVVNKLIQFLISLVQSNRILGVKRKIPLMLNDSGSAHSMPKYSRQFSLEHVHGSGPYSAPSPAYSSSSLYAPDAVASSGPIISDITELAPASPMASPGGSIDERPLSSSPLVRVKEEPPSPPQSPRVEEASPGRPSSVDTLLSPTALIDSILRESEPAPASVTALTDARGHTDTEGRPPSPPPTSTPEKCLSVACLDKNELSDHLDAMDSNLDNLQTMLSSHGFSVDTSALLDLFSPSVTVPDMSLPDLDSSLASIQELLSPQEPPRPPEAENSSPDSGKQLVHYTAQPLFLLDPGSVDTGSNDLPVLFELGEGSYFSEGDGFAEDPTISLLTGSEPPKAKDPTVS
ELF4, sequence (Q99607 whole entry): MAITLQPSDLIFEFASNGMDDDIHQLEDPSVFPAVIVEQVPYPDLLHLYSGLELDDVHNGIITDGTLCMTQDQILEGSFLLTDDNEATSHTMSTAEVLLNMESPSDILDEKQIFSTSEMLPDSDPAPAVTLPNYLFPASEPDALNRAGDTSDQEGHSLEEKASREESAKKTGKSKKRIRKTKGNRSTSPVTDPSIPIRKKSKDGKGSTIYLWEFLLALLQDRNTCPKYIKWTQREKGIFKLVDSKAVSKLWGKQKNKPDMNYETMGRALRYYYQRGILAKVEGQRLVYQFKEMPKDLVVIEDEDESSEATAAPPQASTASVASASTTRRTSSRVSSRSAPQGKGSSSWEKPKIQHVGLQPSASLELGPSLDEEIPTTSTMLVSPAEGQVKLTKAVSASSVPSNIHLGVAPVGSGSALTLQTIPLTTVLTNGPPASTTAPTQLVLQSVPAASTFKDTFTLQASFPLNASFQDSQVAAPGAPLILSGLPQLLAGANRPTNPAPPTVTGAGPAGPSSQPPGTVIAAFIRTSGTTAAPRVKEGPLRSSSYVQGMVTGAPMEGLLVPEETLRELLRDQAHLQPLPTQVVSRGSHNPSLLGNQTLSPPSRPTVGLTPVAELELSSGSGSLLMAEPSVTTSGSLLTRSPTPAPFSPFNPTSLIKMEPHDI
ETV5, sequence (P41161 whole entry): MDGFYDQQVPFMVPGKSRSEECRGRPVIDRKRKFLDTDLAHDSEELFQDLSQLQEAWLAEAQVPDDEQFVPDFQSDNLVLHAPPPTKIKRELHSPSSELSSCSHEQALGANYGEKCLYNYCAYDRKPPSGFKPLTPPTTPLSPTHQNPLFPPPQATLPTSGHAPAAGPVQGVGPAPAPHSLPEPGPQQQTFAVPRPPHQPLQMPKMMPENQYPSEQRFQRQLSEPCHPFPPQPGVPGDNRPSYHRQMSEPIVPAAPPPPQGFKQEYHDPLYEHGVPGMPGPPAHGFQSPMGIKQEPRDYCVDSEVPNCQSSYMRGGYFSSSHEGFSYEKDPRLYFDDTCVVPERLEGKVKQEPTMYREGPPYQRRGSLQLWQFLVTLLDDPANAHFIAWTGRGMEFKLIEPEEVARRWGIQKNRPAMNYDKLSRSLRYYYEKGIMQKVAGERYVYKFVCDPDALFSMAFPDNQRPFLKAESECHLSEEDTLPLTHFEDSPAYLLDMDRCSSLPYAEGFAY
ETV1, sequence (P50549 whole entry): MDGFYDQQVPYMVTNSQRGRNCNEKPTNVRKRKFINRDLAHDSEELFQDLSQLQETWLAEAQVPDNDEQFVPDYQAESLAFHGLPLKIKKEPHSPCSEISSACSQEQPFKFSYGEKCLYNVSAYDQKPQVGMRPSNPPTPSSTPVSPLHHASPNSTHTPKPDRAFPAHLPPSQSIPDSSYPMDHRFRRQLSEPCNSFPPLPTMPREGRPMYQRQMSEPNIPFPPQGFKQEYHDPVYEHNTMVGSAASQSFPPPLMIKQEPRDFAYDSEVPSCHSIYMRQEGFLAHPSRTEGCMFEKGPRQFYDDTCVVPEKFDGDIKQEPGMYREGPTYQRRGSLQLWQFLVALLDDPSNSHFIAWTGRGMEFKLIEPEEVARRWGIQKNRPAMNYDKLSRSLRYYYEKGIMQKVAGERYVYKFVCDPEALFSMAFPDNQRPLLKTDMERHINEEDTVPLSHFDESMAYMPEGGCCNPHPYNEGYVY
ETV6, sequence (P41212 whole entry): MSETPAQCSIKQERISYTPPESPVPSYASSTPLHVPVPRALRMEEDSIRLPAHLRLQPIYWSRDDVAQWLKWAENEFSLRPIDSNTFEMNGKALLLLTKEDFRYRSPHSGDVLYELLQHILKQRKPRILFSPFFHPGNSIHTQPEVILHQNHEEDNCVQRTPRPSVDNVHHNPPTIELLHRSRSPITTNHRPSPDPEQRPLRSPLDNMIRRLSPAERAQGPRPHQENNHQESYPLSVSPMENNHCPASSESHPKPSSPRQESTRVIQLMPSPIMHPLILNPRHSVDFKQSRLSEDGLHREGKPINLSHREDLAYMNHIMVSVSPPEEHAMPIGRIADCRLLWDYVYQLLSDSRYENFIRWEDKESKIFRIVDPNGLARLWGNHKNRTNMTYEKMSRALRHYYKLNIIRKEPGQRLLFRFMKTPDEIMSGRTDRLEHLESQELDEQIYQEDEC
CRX, sequence (O43186 whole entry): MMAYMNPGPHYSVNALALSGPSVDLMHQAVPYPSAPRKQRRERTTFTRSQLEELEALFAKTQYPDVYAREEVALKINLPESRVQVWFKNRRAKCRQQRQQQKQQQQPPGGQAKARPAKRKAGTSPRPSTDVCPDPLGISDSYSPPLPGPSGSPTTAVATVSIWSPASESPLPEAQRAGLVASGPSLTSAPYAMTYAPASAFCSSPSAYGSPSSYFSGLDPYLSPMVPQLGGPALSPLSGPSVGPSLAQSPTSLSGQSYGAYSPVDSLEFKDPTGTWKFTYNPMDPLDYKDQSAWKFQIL

Regarding AACTCA, the binding signal with FEV was 1.26 fold enrichment (6-mer frequency, TF over GST control); with ETV5 it was 1.25 fold enrichment (6-mer frequency, TF over GST control); with HSF1 it was 1.14 fold enrichment (6-mer frequency, TF over GST control); in the assay with SPIC, 1.2 fold enrichment (6-mer frequency, TF over GST control); with ELF4 it was 1.27 fold enrichment (6-mer frequency, TF over GST control); with ELK4, 1.21 fold enrichment (6-mer frequency, TF over GST control). Also, the binding signal in the assay with ETV2 was 1.22 fold enrichment (6-mer frequency, TF over GST control); in the assay with ELF3 it was 1.15 fold enrichment (6-mer frequency, TF over GST control); in the assay with CRX, 1.12 fold enrichment (6-mer frequency, TF over GST control); in the assay with ETV1, 1.24 fold enrichment (6-mer frequency, TF over GST control); with ERF, 1.18 fold enrichment (6-mer frequency, TF over GST control); with ETV3L it was 1.18 fold enrichment (6-mer frequency, TF over GST control). Besides, the binding signal with ETS2 was 1.28 fold enrichment (6-mer frequency, TF over GST control); in the assay with SPDEF it was 1.22 fold enrichment (6-mer frequency, TF over GST control); with ETV7, 1.2 fold enrichment (6-mer frequency, TF over GST control); with ELF5, 1.22 fold enrichment (6-mer frequency, TF over GST control); with ETV3, 1.26 fold enrichment (6-mer frequency, TF over GST control); with ETV6 it was 1.34 fold enrichment (6-mer frequency, TF over GST control).

The record behind these values is article PMC7862700, “An all-to-all approach to the identification of sequence-specific readers for epigenetic DNA modifications on cytosine”.
